Bioassay records from PubChem BioAssay.
FEN1 inh-1 – qHTS Assay for the Inhibitors of Human Flap endonuclease 1 (FEN1); Recombinant FEN1 flap cleavage, fluorescence, 15 min; Potency, µM (series often up to 114 µM), without a hit: at the highest dose activity change, negative = inhibition, hits mostly inhibitors; actives 0.35% (n = 390,000); AID 588795, 2011; also: potency is read from the fitted curve at half-maximal effect; % is scaled to controls: 0 for no effect and ±100 for the full control effect; nearly all actives have a fitted effect of over 65% in size
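Read-out was taken twice, immediately and after 15 min, following addition of 50 nM substrate to 10 nM FEN1 that had sat with test compound for 15 min at room temperature. Curves came from a four-parameter Hill model.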
TCR activator – Activators of T cell receptors: qHTS campaign; 330,000 tested, under 10 active; AID 504894, 2011; primary human leukocytes, anti-CD3, IL-2 HTRF, 48 h; Potency, µM (top dose mostly 9.22 µM), for inactives: at the top dose activation of IL-2 secretion, usual class: activators; also: % of control where 0% means no effect
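IL-2 produced over 48 hr by a-CD3 bead-stimulated primary human leukocytes exposed to compounds was detected with a homogeneous time-resolved FRET immunoassay, 665nm acceptor signal after 320nm excitation.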
PLK1 PBD inh – qHTS for Inhibitors of PLK1-PDB (polo-like kinase 1 - polo-box domain): Primary Screen | Potency, µM, for inactives: max response, negative = inhibition, actives largely listed as inhibitors | Plk1 PBD binding of FITC phosphopeptide, fluorescence polarization | Serine/threonine-protein kinase PLK1 (Homo sapiens), P53350 | AID 720504, 2013 | actives 2.8% (n = 360,000); also: potency is read from the fitted curve at half-maximal effect; series mostly up to about 57 µM; % is scaled to controls: 0 for no effect and ±100 for the full control effect; nearly all actives have a fitted effect of over 65% in size
WRN helicase inh – qHTS for Inhibitors of WRN Helicase | Bifunctional 3'-5' exonuclease/ATP-dependent helicase WRN (Homo sapiens), Q14191 | WRN helicase unwinding, fluorescent forked duplex, kinetic | Potency, µM (series often up to 114 µM), without a hit: at the highest dose activity change, negative = inhibition, hits mostly inhibitors | actives 0.46% (n = 360,000) | AID 651768, 2012; also: potency is read from the fitted curve at half-maximal effect; % is scaled to controls: 0 for no effect and ±100 for the full control effect; nearly all actives have a fitted effect of over 55% in size
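Kinetic fluorescence helicase assay: unwinding of a quenched forked DNA duplex (100 nM final) with 2 mM ATP final raises red fluorescence (525/598 nm). Compounds sat 15 min at room temperature with 20 nM WRN beforehand.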
PI5P4Ka inh – qHTS for Inhibitors of phosphatidylinositol 5-phosphate 4-kinase (PI5P4K) | AID 652105, 2013 | max response, % | PI5P4Kalpha enzyme, ADP-Glo luminescence, 60 min; hits give low values | Phosphatidylinositol 5-phosphate 4-kinase type-2 alpha (Homo sapiens), P48426 | actives 1.2% (n = 330,000); active = max response of -50% or lower; inconclusive = between -30% and -50%; inactive = -30% or higher; also: value at the top dose of about 77 µM; % is scaled to controls: 0 for no effect and ±100 for the full control effect
Target sequence (P48426 whole entry, looked up): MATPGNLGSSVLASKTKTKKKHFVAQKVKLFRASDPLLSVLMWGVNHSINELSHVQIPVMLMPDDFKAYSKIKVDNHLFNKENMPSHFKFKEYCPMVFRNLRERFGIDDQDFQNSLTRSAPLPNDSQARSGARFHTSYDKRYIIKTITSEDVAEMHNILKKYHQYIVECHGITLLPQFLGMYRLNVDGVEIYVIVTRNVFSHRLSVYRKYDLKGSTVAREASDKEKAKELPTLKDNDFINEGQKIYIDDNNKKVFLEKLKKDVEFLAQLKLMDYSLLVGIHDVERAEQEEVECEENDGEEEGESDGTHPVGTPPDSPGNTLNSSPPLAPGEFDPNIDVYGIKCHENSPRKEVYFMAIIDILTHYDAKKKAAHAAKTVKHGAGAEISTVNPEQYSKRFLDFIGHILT
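Reactions run in 0.038 M HEPES pH 7.4, 0.28 mM EGTA, 0.1% CHAPS and 5% DMSO, with PI5P4Kalpha, substrate, compound and 5 microM ATP final, one hour at room temperature. Readout is ADP-Glo luminescence.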
VDR inh – Inhibitors of the vitamin D receptor (VDR): qHTS | Potency, µM, for inactives: max response, negative = inhibition, actives largely listed as inhibitors | actives 0.93% (n = 400,000) | VDR-SRC2-3 peptide fluorescence polarization, 2 h | Vitamin D3 receptor (Homo sapiens), P11473 | AID 504847, 2011; also: potency is read from the fitted curve at half-maximal effect; % is scaled to controls: 0 for no effect and ±100 for the full control effect
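Reagent solutions, kept cold and dark, are dispensed first; compounds are then pinned in at 23 nl, plates briefly spun, and incubated 2 h at ambient temperature. Inhibition of VDR–SRC2-3 peptide binding is read by fluorescence polarization.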
FEN1 inh-2 – qHTS Assay for the Inhibitors of FEN1: Confirmatory Assay for Cherry-picked Compounds; shares compounds with FEN1 inh-1; FEN1 flap cleavage, TAMRA/BHQ2 fluorogenic DNA substrate; Potency, µM, hits mostly inhibitors; actives 79% (n = 880); AID 720498, 2013; also: potency is read from the fitted curve at half-maximal effect; nearly all actives have a fitted effect of over 60% in size
The depositor's hits bear a star; u = inconclusive; x = no result shown; [ ] = remark or other dose. Shown are actives, neighbours in structure and some others; about 3.7% of the full set was active somewhere. Unless noted, calls follow the shape of the dose curve; as a rule, active = well fitted curve in the direction sought with a large enough effect; inconclusive = small, poorly fitted or top-dose-only effect, or another doubt; inactive = no such curve, though single readings can be large; an effect the other way counts as inactive or inconclusive.

SMILES | FEN1 inh-1 | TCR activator | PLK1 PBD inh | WRN helicase inh | PI5P4Ka inh | VDR inh | FEN1 inh-2
O=c1[nH]c(=O)c2nc(-c3ccc(Cl)cc3)cnc2[nH]1 | -3.3% | -2.7% | -11.6% | -19.1% | u | -8.0% | x
O=[N+]([O-])c1ccc(N/N=C/c2cccc(O)c2O)c(S(=O)(=O)N2CCOCC2)c1 | -17.4% | -0.5% | -3.9% | -11.0% | u | 11.4% | x
COCCn1c(CCC(=O)Nc2ccc(C)c(Cl)c2)nc2cccnc21 | 16.1% | x | x | x | x | 12.0% | x
Cc1ccc(S(=O)(=O)/N=C2/NC(=O)/C(=C/c3ccc(Br)o3)S2)cc1 | -15.9% | -7.8%[46.1 µM] | u | u | -26.7 | u | x
N#C/C(=C\c1ccc(OCc2ccc(F)cc2)cc1)C(=O)Nc1cccc(C(=O)O)c1 | u | 8.1% | u | u | -15.8 | u | u
O=C(O)CN1C(=O)/C(=C\c2cc(Br)ccc2OCc2ccc([N+](=O)[O-])cc2)SC1=S | u | 1.6% | 21.2µM* | u | -71.0* | 35.5µM* | 84.9*
O=[N+]([O-])c1ccc(Oc2ccc(S(=O)(=O)Nc3ccccc3)cc2)cc1 | -0.1% | 0.0%[46.1 µM] | -1.7% | -5.6% | 0.6 | -7.9% | x
Cc1ccc(N/C=C(\[N+](=O)[O-])S(=O)(=O)c2ccccc2)cc1 | -5.8% | 0.3% | -21.4% | -8.3% | 7.9 | -8.5% | x
O=S(=O)(Nc1nccs1)c1ccc(Nc2nnc(-c3ccccc3)c3ccccc23)cc1 | 89.1µM* | 8.6%[46.1 µM] | u | u | u | -23.2% | u
Cc1cccc(N/N=C/c2ccc(O)c(O)c2O)c1 | 25.1µM* | 6.3% | 11.9µM* | -9.4%[11.6 µM] | -23.3 | u | u
O=C(CCSCc1cccc(Cl)c1)N1CCN(c2ccc(Cl)cc2)CC1 | -2.2% | x | x | x | x | 10.5% | x
C=CCOc1ccc(Br)cc1/C=C1/SC(=Nc2ccc(C(=O)O)cc2)NC1=O | 25.1µM* | 3.6% | 21.2µM* | -11.5%[11.6 µM] | -72.3* | -15.3% | u
O=C(O)c1cc(Cl)ccc1-c1ccc(/C=C/c2cc(C(F)(F)F)[nH]c(=O)n2)o1 | u | 1.7% | 40.2% | u | -53.1* | -15.4% | 60.1*
O=C1c2ccccc2-c2onc3ccc(N4CCCC4)c1c23 | 22.4µM* | 3.8% | u | 22.4µM* | -25.5 | u | 37.9*
CS/C(=N\S(=O)(=O)c1ccccc1)c1ccccc1 | -4.1% | 2.0%[46.1 µM] | 6.4% | -4.3% | -2.6 | 4.6% | x
COc1ccccc1Nc1cc(C)nc2nc(-c3ccccc3)nn12 | -11.7% | x | x | x | x | 0.8% | x
Cc1cc(N/N=C/c2ccc(O)cc2)c2cccc(C)c2n1 | u | x | 1.1% | 44.7µM* | -15.4 | 4.4% | 37.9*
Cc1csc(N/N=C/c2ccc(O)c([N+](=O)[O-])c2)n1 | 79.4µM* | 0.8% | u | u | -74.7* | -14.9% | 67.5*
CN(C)c1ccc(C(=O)NCc2ccc3c(c2)CCN3C(=O)c2ccccc2)cc1 | 4.1% | x | x | x | x | 6.4% | x
COc1ccc(/C=N\NC(=O)c2cc(O)c(O)c(O)c2)cc1COc1ccc(C(=O)OCC(C)C)cc1 | u | 1.6% | 0.2% | -6.2%[11.6 µM] | -71.8* | -7.5% | 33.8*
O=c1[nH]c2ccc(S(=O)(=O)N3CCN(S(=O)(=O)c4c(F)cccc4F)CC3)cc2[nH]c1=O | x | x | x | x | x | x | u
CC(C)Cn1nnnc1S(=O)(=O)Cc1cccc(C#N)c1 | x | x | x | x | x | 7.9% | x
c1cc2nc(C34CC5CC(CC(C5)C3)C4)[nH]c2cn1 | -8.1% | -1.6%[46.1 µM] | -4.2% | -4.0% | -9.1 | 11.9% | x
Nc1nc(C23CC4CC(CC(C4)C2)C3)[nH]c(=O)n1 | u | -0.8% | -2.9% | -4.4%[11.6 µM] | 0.0 | -0.3% | 33.8*
